# Bioassay records (PubChem BioAssay)
# AmpC detergent – inhibitors of E. coli AmpC beta-lactamase with detergent. P00811. AmpC hydrolysis of nitrocefin, absorbance 480 nm, 0.01% Triton. Potency, µM (titrated, usually from 114 µM), for inactives: top-dose activity change, negative = inhibition, most hits filed as inhibitors. 0.041% of 370,000 active. AID 485294;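 also: 0% = no-compound wells and -100% = no-enzyme wells; nearly all actives have a fitted effect of over 25% in size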
# Target sequence (P00811 whole entry, looked up): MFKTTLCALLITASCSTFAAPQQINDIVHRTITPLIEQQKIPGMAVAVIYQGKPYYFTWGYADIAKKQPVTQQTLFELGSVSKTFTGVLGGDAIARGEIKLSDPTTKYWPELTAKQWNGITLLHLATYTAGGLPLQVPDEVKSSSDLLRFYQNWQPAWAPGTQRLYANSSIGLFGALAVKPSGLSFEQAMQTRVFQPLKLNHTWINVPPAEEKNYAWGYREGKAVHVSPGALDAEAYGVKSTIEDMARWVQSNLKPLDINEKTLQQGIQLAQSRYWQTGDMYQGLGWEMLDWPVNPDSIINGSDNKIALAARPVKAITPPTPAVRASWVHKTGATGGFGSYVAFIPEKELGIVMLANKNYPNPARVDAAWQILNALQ
#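 20 mM phosphate pH 7.0 + 0.01% (detergent screen) or 0.0001% Triton X-100; 5.3 nM AmpC reagent; cpd preinc 15 min RT; nitrocefin (800 uM stock) to start; A480 q20 s × 4 min; Activity was normalised to no-enzyme and no-compound control wells.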
# AmpC inh no detg – blocks E. coli AmpC beta-lactamase in detergent-free assay; Potency, µM (titrated, usually from 57.1 µM), for the others: at the top dose activity change, negative = inhibition, actives largely listed as inhibitors; 0.52% of 330,000 active; AmpC nitrocefin hydrolysis, absorbance 480 nm, 0.0001% Triton; P00811;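 also: plate controls were no compound for no effect and no enzyme for full effect; nearly all actives have a fitted effect of over 20% in size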
#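 20 mM phosphate pH 7.0 + 0.01% (detergent screen) or 0.0001% Triton X-100; 5.3 nM AmpC reagent; cpd preinc 15 min RT; nitrocefin (800 uM stock) to start; A480 q20 s × 4 min; Activity was normalised to no-enzyme and no-compound control wells.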
# AMA1 RON2 block – AMA1-RON2 (P. falciparum) interaction inhibition; AlphaScreen AMA1-biotinylated RON2 peptide binding; Potency, µM (titrated, usually from 58.2 µM), without a hit: at the highest dose activity change, negative = inhibition, usual class: inhibitors; 0.2% of 360,000 active; AID 720542;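 also: 0% = vehicle wells and -100% = peptide control; nearly all actives have a fitted effect of over 45% in size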
#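 AMA1 (3D7) with his tag at 25 nM final met compounds first, then biotinylated RON2 peptide at 25 nM; detection used donor plus acceptor beads, 10 µg/mL apiece, read by AlphaScreen after 30 min at room temperature.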
# MARV entry inh – blocks Marburg virus binding to or entry into cells; Potency, µM (highest dose often 37.8 µM), for inactives: top-dose activity change, negative = inhibition, most hits filed as inhibitors; Marburg virus pseudotyped entry inhibition, cell reporter; 1.8% of 300,000 active; calls by dose curve; tested in HEK293 cells
# LASV entry inh – Lassa virus entry inhibition; Potency, µM (highest dose often 37.9 µM), without a hit: at the highest dose activity change, negative = inhibition, hits mostly inhibitors; Lassa virus pseudotype entry inhibition, cell reporter; AID 540256; 1.2% of 300,000 active; calls by dose curve; tested in HEK293 cells; also: nearly all actives have a fitted effect of over 50% in size
# * hit, by the source's call; ? = inconclusive; / = no result shown; [ ] = remark or other dose. Compounds with a hit are over-represented: about 2.3% of the library has one in this group of screens. Unless noted, calls follow the shape of the dose curve; as a rule, active = well fitted curve in the direction sought with a large enough effect; inconclusive = small, poorly fitted or top-dose-only effect, or another doubt; inactive = no such curve, though single readings can be large; an effect the other way counts as inactive or inconclusive. Unless noted, % is scaled to controls: 0 for no effect and ±100 for the full control effect; potency is read from the fitted curve at half-maximal effect.
SMILES,AmpC detergent,AmpC inh no detg,AMA1 RON2 block,MARV entry inh,LASV entry inh
NC(=O)c1nsc(C(=O)N(c2cccc(F)c2)C(C(=O)NCc2ccccc2)c2ccc(O)cc2)c1N (configuration not stated),-6.5%,7.94µM*,8.0%,?,?
CCN(C(=O)CSc1nc2ccccc2c2nc(CCn3c(C)nc4ccccc43)nn12)c1cccc(C)c1,10.8%,/,/,/,3.5%[46.1 µM]
COC(=O)c1ccc(NC2=C(Cl)C(=O)OC2OC(=O)c2ccccc2)cc1 (configuration not stated),10µM*,4.47µM*,3.0%,-14.3%[46.1 µM],-3.3%[46.1 µM]
O=C(CCn1cnc(-c2ccccc2)c1-c1ccccc1)N/N=C/c1ccc(O)cc1,-10.5%,-26.6%,0.0%,?,?
O=C(NC1CCCCC1)N1CCN(C(c2ccccc2)c2ccccc2)CC1,-8.7%,21.2%,34.6%,?,13µM*
Cc1cc(Cl)ccc1OCC(=O)Nc1ccccc1N1CCOCC1,-2.9%,-12.7%,0.0%,?,8.91µM*
CCOC(=O)Cn1c(-c2cccnc2)nc(-c2ccccc2)c1-c1ccccc1,-7.6%,140.4%,-20.5%,?,1.7%[46.1 µM]
Cc1noc(C)c1CSc1nc2ccccc2c(=O)n1-c1ccccc1,-4.9%,-10.0%,10.1%,?,?
COc1cccc(OCCSc2nnc3sc4ccccc4n23)c1,2.6%,16.9%,0.0%,-0.7%,?
CC(C)(C)c1nc(N2CCN(C(=O)c3ccco3)CC2)c2nnn(Cc3ccccc3)c2n1,?,40.3%,-22.5%,?,25.9µM*
COc1ccc(CCn2c(O)cc3nn(-c4nc5ccccc5s4)c(=O)c-3c2C)cc1,2.2%,10µM*,57.0%,-28.8%[46.1 µM],-2.3%
O=C([C@@H]1CC1(c1ccccc1)c1ccccc1)N1CCOCC1,/,/,/,-6.1%,/
COc1ccc(/C=N/NC(=O)CCn2cnc(-c3ccccc3)c2-c2ccccc2)cc1,-2.1%,93.2%,-8.5%,18.4µM*,2.31µM*
Cc1ccc(C(C)C)c(OCC(=O)NCC2(N(C)C)CCCCC2)c1,20.6%,/,/,?,-3.6%[46.1 µM]
CCN1CCN(c2cc(N3CCc4ccccc4C3)c(F)cc2[N+](=O)[O-])CC1,-3.4%,168.1%,?,14.1µM*,?
COC(=O)c1c(C)oc2c1cc(NS(=O)(=O)c1cccs1)c1ccccc12,-7.1%,11.2µM*,-14.3%,?,-17.0%
CCOC(=O)c1c(NC(=O)CN2CCN(C(=O)c3ccco3)CC2)sc(C)c1C,3.0%,8.6%,-2.1%,?,11.2µM*
Cc1cccc(C)c1NC(=O)CN(C)C(=O)c1ccc(-c2cccc(C(F)(F)F)c2)o1,-2.8%,263.9%,-19.7%,?,5.62µM*
Cc1ccc(C(C)C)c(OCC(=O)Nc2nc3c(s2)CCCC3)c1,14.7%,/,/,?,3.16µM*
CCOC(=O)c1ccc(NC(=O)CN2CCN(C(=O)c3ccco3)CC2)cc1,5.1%,33.7%,-12.0%,?,-27.3%
COc1ccccc1N(C(=O)c1snc(C(N)=O)c1N)C(C(=O)NCc1ccccc1)c1ccc(O)cc1 (configuration not stated),-11.2%,-28.8%,-7.3%,-21.3%[46.1 µM],4.47µM*
CCc1ccc(OCCCC(=O)NCc2ccco2)cc1,4.6%,-4.5%,-4.8%,/,/
N#CC1=C(N)Oc2cc(O)c(C=Nc3ccccc3)cc2C1c1ccccc1 (configuration not stated),-4.8%,-18.2%,0.0%,?,-8.1%
CCc1cccc(NC(=O)c2cc3c(=O)n(Cc4ccc(OC)cc4)ccc3nc2C)c1,-3.1%,/,/,/,-6.7%[46.1 µM]
Cc1cc(C)c(C)c(N=Nc2nc3ccccc3n2C)c1C,-9.2%,-7.5%,11.2µM*,?,?
SMILES,AmpC detergent,AmpC inh no detg,AMA1 RON2 block,MARV entry inh,LASV entry inh
NC(=O)c1nsc(C(=O)N(c2cccc(F)c2)C(C(=O)NC2CCCC2)c2ccc(O)cc2)c1N (configuration not stated),4.3%,-27.7%,0.0%,-21.1%[46.1 µM],?
CCn1cc2nc(SCc3ccc(F)cc3)n(CCc3ccccc3)c(=O)c2n1,1.4%,/,/,/,?
CCCS(=O)(=O)c1ncc(Cl)c(C(=O)N2CCN(c3ccc(OC)cc3)CC2)n1,10.5%,/,/,/,?
Cc1ccc(CNc2nc3ccccc3n2C)cc1,-8.9%,-22.3%,-1.7%,/,/
CC12CC3CC(C)(C1)CC(N)(C3)C2,?,-7.3%,-0.1%,12.6µM*,?
Cc1nc2c(-c3ccc(Cl)cc3)c(C)[nH]n2c(=O)c1Cc1ccccc1,4.8%,-35.3%,75.7%,3.98µM*,?
NNC(=O)c1cccc(COc2ccccc2Br)c1,0.9%,-16.2%,59.4%,?,?
CC(C)CCNC(=O)Cn1nc(N2CCN(c3ccccc3)CC2)ccc1=O,?,/,/,/,-0.4%[46.1 µM]
CC(=O)N1CCN(c2ccccc2NC(=O)COc2cc(C)ccc2C(C)C)CC1,?,282.6%,-6.3%,?,?
O=C(Nc1ccc(C#Cc2ccccc2)cc1)C1CC1,-2.2%,-15.7%,0.4%,2.31µM*,4.61µM*
COC(=O)CN1C(=O)CC(C)(C)S(=O)c2ccccc21 (configuration not stated),?,1.26µM*,-1.8%,/,/
C#CCn1c(S(=O)(=O)Cc2ccccc2Cl)nc(-c2ccccc2)c1-c1ccccc1,2.1%,4.47µM*,-1.0%,-6.7%,/
CCOC(=O)c1c(N)n(CCCOC(=O)c2ccco2)c2nc3ccccc3nc12,1.4%,-45.4%,-3.9%,?,?
COCCn1nnnc1C(c1ccc(C)cc1)N1CCN(Cc2ccc3c(c2)OCO3)CC1 (configuration not stated),?,100.5%,-7.1%,?,0.8%
COc1ccc(/C=C/C(=O)c2ccccc2O)cc1CN1CCOCC1,?,65.8%,-25.8%,11.2µM*,?
Cc1ccccc1OCC(=O)OCC(=O)Nc1cc(S(=O)(=O)N2CCCCC2)ccc1Cl,?,31.6µM*,-4.5%,-3.3%,-14.4%
O=c1c2ccccc2nc(SCc2cn3ccsc3n2)n1-c1ccc(F)cc1,-2.5%,0.3%,-14.8%,?,11.2µM*
O=C(O)c1ccc(-c2nc(-c3ccccc3)c(-c3ccccc3)[nH]2)cc1,-5.6%,-37.3%,-17.1%,13.6%,?
C=C(C)CO[C@H]1C=C[C@@H](c2ccccc2)O[C@H]1CO,/,/,/,2.3%[14.2 µM],/
CCN(CCCl)c1cc(CN(C)C)cc(NC(=O)c2ccc(C(=O)Nc3cc(CN(C)C)cc(N(CC)CCCl)c3)cc2)c1,/,/,25.1µM*,?,?
COc1ccc(N=Nc2nc(-c3ccccc3)c(-c3ccccc3)[nH]2)cc1,-10.3%,-36.8%,?,?,-5.2%
O=c1oc2ccccc2c2c1[C@H]1O[C@](c3ccsc3)(Cc3c1ccc1ccccc31)O2,/,/,/,5.2%[14.2 µM],/
Cc1ccc(S(=O)(=O)Cc2ccccc2Cl)cc1,?,-16.1%,11.2%,?,?
O=C(NC1CCCCC1)N1CCN(c2ccccc2)CC1,-0.8%,-9.9%,-9.7%,-1.1%[46.1 µM],-1.7%
